Assay results from ChEMBL document CHEMBL1961873, “Compounds: GSK PKIS; Assays: Nanosyn kinase panel” (2012).

Experiments:
[1] = target: T1, Serine/threonine-protein kinase D2 (Homo sapiens) (UniProt Q9BZL6); details: at 1 µM;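 further: mean value of PRKD2 inhibition, from the GSK PKIS screening panel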
T1 sequence (whole entry): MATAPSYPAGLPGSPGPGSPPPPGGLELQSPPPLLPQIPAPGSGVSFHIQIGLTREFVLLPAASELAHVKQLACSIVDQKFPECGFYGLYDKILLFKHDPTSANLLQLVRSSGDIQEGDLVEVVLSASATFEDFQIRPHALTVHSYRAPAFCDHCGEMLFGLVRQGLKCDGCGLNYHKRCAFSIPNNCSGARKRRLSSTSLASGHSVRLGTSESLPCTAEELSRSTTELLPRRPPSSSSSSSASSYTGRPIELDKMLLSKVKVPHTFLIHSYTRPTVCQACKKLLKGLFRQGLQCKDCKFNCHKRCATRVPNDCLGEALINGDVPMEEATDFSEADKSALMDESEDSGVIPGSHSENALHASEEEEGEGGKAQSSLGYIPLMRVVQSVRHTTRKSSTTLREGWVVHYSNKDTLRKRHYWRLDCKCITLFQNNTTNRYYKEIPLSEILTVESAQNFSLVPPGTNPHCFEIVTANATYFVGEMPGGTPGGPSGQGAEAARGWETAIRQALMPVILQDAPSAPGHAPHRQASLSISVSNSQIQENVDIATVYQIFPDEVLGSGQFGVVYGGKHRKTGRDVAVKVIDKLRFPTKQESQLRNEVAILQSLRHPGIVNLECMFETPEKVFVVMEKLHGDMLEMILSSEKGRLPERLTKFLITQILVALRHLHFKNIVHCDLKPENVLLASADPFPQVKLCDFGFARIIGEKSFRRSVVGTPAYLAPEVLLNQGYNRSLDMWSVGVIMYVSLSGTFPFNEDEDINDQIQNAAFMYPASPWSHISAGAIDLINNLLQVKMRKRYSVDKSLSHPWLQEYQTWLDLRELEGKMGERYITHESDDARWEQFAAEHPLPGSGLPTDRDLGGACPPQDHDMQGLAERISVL

[2] = target: T2, Serine/threonine-protein kinase D3 (Homo sapiens) (UniProt O94806); details: at 0.1 µM
T2 sequence (whole entry): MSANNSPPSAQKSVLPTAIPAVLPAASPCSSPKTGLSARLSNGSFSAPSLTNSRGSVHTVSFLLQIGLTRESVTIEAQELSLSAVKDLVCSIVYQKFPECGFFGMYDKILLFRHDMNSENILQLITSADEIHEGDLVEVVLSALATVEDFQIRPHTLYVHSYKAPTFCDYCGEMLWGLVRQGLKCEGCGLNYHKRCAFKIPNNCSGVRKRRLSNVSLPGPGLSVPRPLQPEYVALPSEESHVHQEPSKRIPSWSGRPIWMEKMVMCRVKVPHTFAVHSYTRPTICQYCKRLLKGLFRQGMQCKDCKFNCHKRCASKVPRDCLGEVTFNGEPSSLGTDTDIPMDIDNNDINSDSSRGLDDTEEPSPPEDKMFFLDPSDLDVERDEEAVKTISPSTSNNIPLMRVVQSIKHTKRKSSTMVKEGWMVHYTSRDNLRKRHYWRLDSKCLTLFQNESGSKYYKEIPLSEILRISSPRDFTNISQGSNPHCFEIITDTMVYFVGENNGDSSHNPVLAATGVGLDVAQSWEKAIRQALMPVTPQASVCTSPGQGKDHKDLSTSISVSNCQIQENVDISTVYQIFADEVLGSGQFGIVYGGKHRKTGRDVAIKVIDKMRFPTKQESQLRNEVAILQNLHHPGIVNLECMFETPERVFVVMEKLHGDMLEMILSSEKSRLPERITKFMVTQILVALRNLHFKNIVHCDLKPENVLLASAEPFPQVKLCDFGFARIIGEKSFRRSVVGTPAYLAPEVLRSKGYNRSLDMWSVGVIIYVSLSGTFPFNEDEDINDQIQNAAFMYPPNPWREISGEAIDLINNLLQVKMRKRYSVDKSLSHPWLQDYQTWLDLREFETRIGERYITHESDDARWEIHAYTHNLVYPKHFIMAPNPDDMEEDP

[3] = target: T2, Serine/threonine-protein kinase D3 (Homo sapiens); details: at 1 µM
[4] = target: T3, cGMP-dependent protein kinase 1 (Homo sapiens) (UniProt Q13976); details: at 0.1 µM
T3 sequence (whole entry): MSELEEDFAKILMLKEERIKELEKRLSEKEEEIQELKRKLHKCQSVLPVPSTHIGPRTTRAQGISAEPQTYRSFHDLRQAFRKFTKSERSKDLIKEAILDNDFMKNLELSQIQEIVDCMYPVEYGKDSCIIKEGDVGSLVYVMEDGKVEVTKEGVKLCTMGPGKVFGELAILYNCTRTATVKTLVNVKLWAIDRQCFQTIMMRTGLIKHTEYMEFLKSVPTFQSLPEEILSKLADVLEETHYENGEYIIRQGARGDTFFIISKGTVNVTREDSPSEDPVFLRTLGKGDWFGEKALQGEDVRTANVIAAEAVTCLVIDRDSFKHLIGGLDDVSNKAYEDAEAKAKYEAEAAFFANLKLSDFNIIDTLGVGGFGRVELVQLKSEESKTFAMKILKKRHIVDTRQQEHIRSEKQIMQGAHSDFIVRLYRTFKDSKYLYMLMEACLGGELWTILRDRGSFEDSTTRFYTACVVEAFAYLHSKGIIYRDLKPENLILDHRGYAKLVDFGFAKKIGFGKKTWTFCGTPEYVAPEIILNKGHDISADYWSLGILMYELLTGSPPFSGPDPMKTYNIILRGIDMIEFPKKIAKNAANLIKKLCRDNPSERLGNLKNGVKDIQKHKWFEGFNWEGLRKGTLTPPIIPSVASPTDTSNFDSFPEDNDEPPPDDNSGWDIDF

[5] = target: T3, cGMP-dependent protein kinase 1 (Homo sapiens); details: at 1 µM
[6] = target: T4, cGMP-dependent protein kinase 2 (Homo sapiens) (UniProt Q13237); details: at 0.1 µM
T4 sequence (whole entry): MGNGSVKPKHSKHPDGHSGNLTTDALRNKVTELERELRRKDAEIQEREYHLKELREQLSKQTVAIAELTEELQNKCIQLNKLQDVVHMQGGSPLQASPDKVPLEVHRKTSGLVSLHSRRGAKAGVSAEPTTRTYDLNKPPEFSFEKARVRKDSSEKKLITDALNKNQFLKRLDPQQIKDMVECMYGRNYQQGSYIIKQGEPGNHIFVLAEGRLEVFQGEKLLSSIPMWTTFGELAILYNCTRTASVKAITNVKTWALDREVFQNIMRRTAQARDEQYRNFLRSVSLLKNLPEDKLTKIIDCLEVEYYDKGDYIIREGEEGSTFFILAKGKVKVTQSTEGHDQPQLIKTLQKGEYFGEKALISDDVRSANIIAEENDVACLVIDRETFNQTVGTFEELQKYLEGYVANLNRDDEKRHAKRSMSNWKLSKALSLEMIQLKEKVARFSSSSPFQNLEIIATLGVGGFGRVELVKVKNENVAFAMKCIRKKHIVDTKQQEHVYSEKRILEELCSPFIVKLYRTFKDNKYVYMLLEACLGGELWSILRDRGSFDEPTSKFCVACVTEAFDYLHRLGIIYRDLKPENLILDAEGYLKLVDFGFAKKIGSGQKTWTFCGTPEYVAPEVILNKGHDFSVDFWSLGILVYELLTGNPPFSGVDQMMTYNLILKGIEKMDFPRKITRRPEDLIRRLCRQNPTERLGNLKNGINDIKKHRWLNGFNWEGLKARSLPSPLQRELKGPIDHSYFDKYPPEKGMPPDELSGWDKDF

[7] = target: T4, cGMP-dependent protein kinase 2 (Homo sapiens); details: at 1 µM
[8] = target: T5, cAMP-dependent protein kinase catalytic subunit PRKX (Homo sapiens) (UniProt P51817); details: at 0.1 µM
T5 sequence (whole entry): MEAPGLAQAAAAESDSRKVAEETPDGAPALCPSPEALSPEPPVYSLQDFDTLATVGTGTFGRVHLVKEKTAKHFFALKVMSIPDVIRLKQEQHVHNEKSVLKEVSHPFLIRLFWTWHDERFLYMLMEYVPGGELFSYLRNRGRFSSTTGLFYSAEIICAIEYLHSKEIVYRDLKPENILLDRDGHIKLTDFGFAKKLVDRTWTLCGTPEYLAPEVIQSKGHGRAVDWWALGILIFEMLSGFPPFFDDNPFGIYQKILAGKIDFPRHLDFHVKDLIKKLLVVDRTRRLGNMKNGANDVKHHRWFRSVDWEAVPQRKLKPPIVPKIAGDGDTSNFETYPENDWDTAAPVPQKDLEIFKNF

[9] = target: T5, cAMP-dependent protein kinase catalytic subunit PRKX (Homo sapiens); details: at 1 µM
[10] = target: Rho-associated protein kinase 1 (Homo sapiens) (UniProt Q13464); details: at 0.1 µM;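 further: values are mean percent inhibition of ROCK1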
Rho-associated protein kinase 1 (Homo sapiens), sequence (Q13464 2-1354 limits assumed): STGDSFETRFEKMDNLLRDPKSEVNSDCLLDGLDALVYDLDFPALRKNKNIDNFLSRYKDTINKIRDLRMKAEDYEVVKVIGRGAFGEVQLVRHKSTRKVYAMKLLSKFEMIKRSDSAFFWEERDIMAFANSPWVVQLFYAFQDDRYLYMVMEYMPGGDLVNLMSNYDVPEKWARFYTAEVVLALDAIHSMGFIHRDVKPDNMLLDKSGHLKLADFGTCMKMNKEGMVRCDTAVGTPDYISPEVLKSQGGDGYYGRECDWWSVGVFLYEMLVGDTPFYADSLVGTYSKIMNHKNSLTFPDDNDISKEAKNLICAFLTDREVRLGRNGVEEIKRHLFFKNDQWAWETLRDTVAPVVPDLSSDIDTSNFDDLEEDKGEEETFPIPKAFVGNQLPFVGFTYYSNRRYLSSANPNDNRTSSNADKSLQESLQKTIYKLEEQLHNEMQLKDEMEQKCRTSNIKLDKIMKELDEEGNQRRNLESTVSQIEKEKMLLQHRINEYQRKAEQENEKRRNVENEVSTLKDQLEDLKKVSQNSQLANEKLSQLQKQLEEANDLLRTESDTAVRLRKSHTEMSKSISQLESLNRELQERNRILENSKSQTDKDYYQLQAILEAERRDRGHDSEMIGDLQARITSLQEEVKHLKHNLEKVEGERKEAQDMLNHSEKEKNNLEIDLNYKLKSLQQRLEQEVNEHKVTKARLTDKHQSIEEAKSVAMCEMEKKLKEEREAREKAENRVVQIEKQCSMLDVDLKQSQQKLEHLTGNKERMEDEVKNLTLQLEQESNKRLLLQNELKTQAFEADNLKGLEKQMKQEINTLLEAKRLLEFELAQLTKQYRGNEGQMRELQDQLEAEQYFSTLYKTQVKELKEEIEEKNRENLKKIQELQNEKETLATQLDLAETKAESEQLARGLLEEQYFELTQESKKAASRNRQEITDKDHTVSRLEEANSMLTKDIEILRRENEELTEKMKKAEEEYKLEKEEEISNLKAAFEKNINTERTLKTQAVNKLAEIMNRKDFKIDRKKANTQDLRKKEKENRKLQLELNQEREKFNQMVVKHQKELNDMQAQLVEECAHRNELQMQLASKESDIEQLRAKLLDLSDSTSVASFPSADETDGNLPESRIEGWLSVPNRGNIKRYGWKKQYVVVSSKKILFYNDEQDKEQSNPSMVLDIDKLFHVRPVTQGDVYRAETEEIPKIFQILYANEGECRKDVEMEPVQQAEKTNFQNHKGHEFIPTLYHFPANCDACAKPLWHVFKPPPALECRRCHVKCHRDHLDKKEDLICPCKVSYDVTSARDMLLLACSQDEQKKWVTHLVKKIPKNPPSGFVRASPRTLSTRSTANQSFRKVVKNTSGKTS

SMILES	inhibition [1]	inhibition [2]	inhibition [3]	inhibition [4]	inhibition [5]	inhibition [6]	inhibition [7]	inhibition [8]	inhibition [9]	inhibition [10]
NC(=O)c1cccc(Nc2nccc(Nc3cccc4[nH]ncc34)n2)c1	5%	-3.05%	4.5%	-0.53%	5.24%	0.86%	7.93%	7.81%	9.23%	0.94%
Fc1cccc(COc2ccc(Nc3ncnc4sc(-c5cccs5)cc34)cc2Cl)c1	-1.2%	-0.65%	-0.35%	1.57%	1.96%	0.03%	0.73%	0.64%	0.87%	1.73%
CC1=C(C(=O)Nc2ccc3[nH]ncc3c2)C(c2ccc3ccccc3c2)CC(=O)N1 (stereo unspecified)	6.67%	3.48%	8.7%	12.8%	53.3%	12.6%	53.3%	33.7%	75.3%	
CC1=C(C(=O)Nc2ccc3[nH]ncc3c2)C(c2ccc(F)cc2)NC(=O)N1 (stereo unspecified)	8.48%	3.46%	7.95%	4.58%	20.1%	1.73%	12.6%	12.7%	53.4%	
CS(=O)(=O)CCNCc1ccc(-c2ccc3ncnc(Nc4ccc(OCc5ccccc5)c(Cl)c4)c3c2)o1	-0.61%	-0.81%	-0.48%	1.06%	2%	0.55%	1.26%	0.78%	0.52%	1.32%
CCn1c(-c2nonc2N)nc2ccncc21	3.25%	0.84%	2.17%	0.57%	3.36%	2.12%	8.39%	0.91%	-1.6%	1.94%
CC1=C(C(=O)Nc2ccc3[nH]ncc3c2)C(c2ccc(Cl)c(Cl)c2)CC(=O)N1 (stereo unspecified)	5.98%	1.11%	9.26%	10.1%	50%	5.19%	34.7%	14.8%	59.2%	68.6%
CCCN1CCC=C(c2ccc(Nc3nc(Nc4ccccc4C(N)=O)c4cc[nH]c4n3)c(C)c2)C1	68.5%	18.8%	61.7%	4.43%	18.8%	5.72%	31.8%	2.31%	2.1%	2.33%
c1cnn2ncc(-c3ccnc(Nc4ccc5c(c4)OCCO5)n3)c2c1	38.2%	7.82%	50.5%	4.87%	18.9%	1.98%	8.51%	1.25%	2.29%	1.28%
Cc1nn(C)c2cc(N(C)c3ccnc(Nc4cccc(S(N)(=O)=O)c4)n3)ccc12	4.2%	2.9%	3.56%	4.25%	6.59%	2.42%	5.81%	2.89%	5.35%	1.17%
CCn1c(-c2nonc2N)nc2cncc(C(=O)N3CC[C@H](N)C3)c21	8.24%	3.97%	7.57%	57%	82.5%	72.7%	83.7%	31.8%	73.4%	
COc1cc2ncn(-c3cc(O[C@@H](C)c4ccccc4Cl)c(C(N)=O)s3)c2cc1OC	2.84%	4.96%	4.78%	3.4%	4.72%	4.02%	5.22%	3.8%	3.91%	2.15%
COc1cc2c(cc1Nc1nc(N3CCc4ccccc43)c3cc[nH]c3n1)N(C(=O)CN(C)C)CC2	3.6%	1.51%	4.37%	2.84%	2.75%	2.18%	2.75%	0.6%	-1.42%	0.33%
CCn1c(-c2nonc2N)nc2cnc(Oc3cccc(NC(=O)c4ccc(OCCN5CCOCC5)cc4)c3)cc21	4.52%	2.2%	2.69%	60.5%	76.6%	27.3%	66.3%	18.6%	63.1%	
COc1cccc(-n2ncc3c(N/N=C/c4cccc(F)c4)ncnc32)c1	-1.18%	-0.44%	-0.79%	2.15%	3.23%	2.4%	3.95%	1.69%	2.08%	0.34%
COc1ccc(-c2nn3ncccc3c2-c2ccnc(Nc3ccc(Cl)c(C(F)(F)F)c3)n2)cc1	4.34%	2.86%	3.78%	0.21%	0.97%	0.9%	2.46%	0.84%	3.14%	1.25%
Nc1nc(-c2ccc3c(c2)C(=Cc2cc(Br)c(O)c(Br)c2)C(=O)N3)cs1	-1.39%	-1.58%	-1.34%	0.42%	1.43%	-0.63%	1.49%	-0.49%	0.42%	-0.08%
